{"source": "PubChem BioAssay AID624037", "about": "(The Scripps Research Institute Molecular Screening Center, 2012)", "note": "Among all 360,000 compounds or so, about 700 (0.19%) were called active. The full list was thinned out, with actives kept by preference. A number with no mark means an inactive call.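 How the source made its calls: active means activation above the run's mean over test compounds plus 3 SD (cut at about 23% in these data); inactive means the rest.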", "data": [{"target": "Muscarinic acetylcholine receptor M5 (Homo sapiens) (UniProt P08912)", "sequence (P08912 whole entry, looked up)": "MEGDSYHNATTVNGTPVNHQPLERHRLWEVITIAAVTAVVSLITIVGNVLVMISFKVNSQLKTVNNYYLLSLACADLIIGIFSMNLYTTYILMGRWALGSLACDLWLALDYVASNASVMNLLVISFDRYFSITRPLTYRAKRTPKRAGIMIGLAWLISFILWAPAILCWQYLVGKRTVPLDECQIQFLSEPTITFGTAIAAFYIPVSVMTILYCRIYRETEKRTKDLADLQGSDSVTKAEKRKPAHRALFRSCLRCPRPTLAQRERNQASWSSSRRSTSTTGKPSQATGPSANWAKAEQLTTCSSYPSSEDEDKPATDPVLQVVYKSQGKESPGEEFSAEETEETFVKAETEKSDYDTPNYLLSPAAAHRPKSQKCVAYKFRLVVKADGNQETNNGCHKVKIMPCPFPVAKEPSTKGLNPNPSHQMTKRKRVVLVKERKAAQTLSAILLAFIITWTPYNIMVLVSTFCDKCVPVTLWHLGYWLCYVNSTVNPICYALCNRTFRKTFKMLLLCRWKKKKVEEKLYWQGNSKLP", "experiment": "CHRM5 activators raising intracellular calcium – CHO-K1 cells, Fluo-8 calcium fluorescence, primary screen (AID 624037);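 further: signal is peak over basal fluorescence ratio across the kinetic read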", "details": "CHO-K1 hM5 cells, at 3 µM, active compounds read high, 0% DMSO wells, 100% maximal acetylcholine response", "values": [{"smiles": "CCOC(=O)C1=C(CC)OC(N)=C(C#N)C1c1ccc(F)cc1F", "note": "(stereo not drawn)", "activation": "-0.33%"}, {"smiles": "CCCCCCCCNS(=O)(=O)CCNC1CCCCC1", "activation": "2.22%"}, {"smiles": "COc1ccc(SCCN2CCN(CC(C)C)CCC2=O)cc1", "activation": "1.8%"}, {"smiles": "CC(NC(=O)c1ccco1)c1ccc2c(c1)OCO2", "note": "(stereo not drawn)", "activation": "-1.73%"}, {"smiles": "COCCNc1ccc(-c2n[nH]c(=O)c3ccccc23)cc1[N+](=O)[O-]", "activation": "-2.62%"}, {"smiles": "O=C(C1CCN(S(=O)(=O)c2cccs2)CC1)N1CCCCCC1", "activation": "-3.68%"}, {"smiles": "CN(C(=O)CN(CCO)CC(=O)N(C)C(C)(C)Cc1ccccc1)C(C)(C)Cc1ccccc1", "activation": "39.7% (active)"}, {"smiles": "CCN(CC)CCCC(C)n1c2nc(=O)[nH]c(=O)c-2nc2cc(Cl)ccc21", "note": "(stereo not drawn)", "activation": "438% (active)"}, {"smiles": "Cc1cccc(C)c1NC(=O)CNC(=O)Cc1ccc(Br)cc1", "activation": "-2.94%"}, {"smiles": "Cc1ccc(S(=O)(=O)N2C[C@H]3n4c(=O)ccc(=O)n4C[C@H](OC(=O)NC4CCCC4)[C@@]3(O)C2)cc1", "activation": "0.5%"}, {"smiles": "Cc1ccsc1C1C(C#N)=C(N)OC2=C1C(=O)CC(C)(C)C2", "note": "(stereo not drawn)", "activation": "-3.66%"}, {"smiles": "O=C(Oc1ccc(C(=S)N2CCOCC2)cc1)c1ccc(F)cc1", "activation": "3.46%"}, {"smiles": "CC(C)C[C@H](NC(=O)NCCc1ccc(Cl)cc1)C(=O)O", "activation": "-0.97%"}, {"smiles": "CCCn1c(=O)c2c(C(F)(F)F)cc(-c3cccs3)nc2n(CCC)c1=O", "activation": "-2.81%"}, {"smiles": "Cc1cc2c(cc1S(=O)(=O)CCC(=O)NCc1ccccc1)OCC(=O)N2", "activation": "0.35%"}, {"smiles": "CC(=O)Oc1ccc(Cn2c(C)c(C(=O)NCc3ccc(C#N)cc3)sc2=O)cc1", "activation": "47.2% (active)"}, {"smiles": "COc1ccc(C(C[N+](=O)[O-])n2nc(C)cc2C)cc1", "note": "(stereo not drawn)", "activation": "1.97%"}, {"smiles": "CC(=O)Nc1cccc(-c2cc3nc(NCc4cccnc4)n(C)c(=O)c3s2)c1", "activation": "0.81%"}, {"smiles": "O=C1C(Sc2cccc(F)c2)=C[C@@]2(O)CC[C@@H](O)[C@]1(Sc1cccc(F)c1)[C@H]2O", "activation": "-1.89%"}, {"smiles": "CCOC(=O)Cn1c(=O)oc2cc(S(=O)(=O)NCC3CCCO3)ccc21", "note": "(stereo not drawn)", "activation": "1.72%"}, {"smiles": "O=[N+]([O-])/C=C1\\CCCCCN1", "activation": "-0.84%"}, {"smiles": "COc1ccc(Cl)cc1S(=O)(=O)N1CCC(O)(c2ccc(Cl)cc2)CC1", "activation": "-0.77%"}, {"smiles": "COc1cccc(C(=O)NNC(=O)/C=C/c2ccccc2)c1", "activation": "-2.95%"}, {"smiles": "O=C1C(=O)N(CC2COc3ccccc3O2)c2ccccc21", "note": "(stereo not drawn)", "activation": "26.9% (active)"}, {"smiles": "N#CC1(Nc2ccc(-c3ccc(Cl)cc3)cc2)CCCC1", "activation": "-3.18%"}, {"smiles": "O=C(COC(=O)Cc1ccc(Br)cc1)Nc1ccc(N2CCOCC2)cc1", "activation": "4.95%"}, {"smiles": "O=C(O)c1ccc2c(=O)n3c(nc2c1)/C(=C/c1ccc(OC(F)F)cc1OC(F)F)CC3", "activation": "-3.87%"}, {"smiles": "Cc1ccc(C(=O)N(CC(=O)NC2CCCC2)c2ccc(F)cc2)s1", "activation": "-2.46%"}, {"smiles": "C[C@H]1COC(=O)[C@H](CC(=O)OC(C)(C)C)C/C=C\\C[C@@H](CC(=O)N[C@H](CO)Cc2ccccc2)C(=O)N1", "activation": "0.74%"}, {"smiles": "O=C(COc1nc2ccccc2nc1N1CCOCC1)NCC(F)(F)F", "activation": "-2.71%"}, {"smiles": "CCn1c(C(C)C)n[nH]c1=S", "activation": "1.36%"}, {"smiles": "COc1cccc(CNc2nc3cc(-c4csc5ccccc45)sc3c(=O)n2C)c1", "activation": "-0.3%"}, {"smiles": "Cc1ccc(O)c(/C=N/NC(=O)COc2ccc3c(C)cc(=O)oc3c2)c1", "activation": "-0.84%"}, {"smiles": "CCc1sc(C(=O)N2CCN(CC(=O)Nc3cccc(F)c3)CC2)cc1C", "activation": "-3.37%"}, {"smiles": "CC/C(=N\\NC(=O)c1c(C)nc2ccccn12)c1ccc(Cl)cc1", "activation": "-4.55%"}, {"smiles": "COc1ccccc1C(=O)NC(CCSC)C(=O)NNC(=O)c1csc(N2CCOCC2)n1", "note": "(stereo not drawn)", "activation": "-2.2%"}, {"smiles": "COc1ccc(-n2c(C)csc2=S)cc1", "activation": "-0.99%"}, {"smiles": "CC12CN3CC(C)(CN(C1)C3c1ccc(Cl)cc1Cl)C2=O", "note": "(stereo not drawn)", "activation": "0.42%"}, {"smiles": "O=C(NCCN=C1NS(=O)(=O)c2ccccc21)c1ccc(S(=O)(=O)N2CCOCC2)cc1", "activation": "-1.87%"}, {"smiles": "O=C1C(=O)N(c2ccccc2)c2ccccc21", "activation": "15.5%"}, {"smiles": "O=C(O)c1ccn(COc2ccc(Br)cc2)n1", "activation": "-0.71%"}, {"smiles": "Oc1ccc(CNc2ccccc2O)cc1", "activation": "3.67%"}, {"smiles": "N#CC1(Nc2ccc3c4c(cccc24)CC3)CCCCC1", "activation": "37.2% (active)"}, {"smiles": "COC(=O)c1sccc1-n1cccc1C(=O)C(=O)N1CCCCC1", "activation": "-2.31%"}, {"smiles": "CC(C)[C@H](NC(=O)N1CC(=O)Nc2ccccc21)C(=O)N[C@@H](Cc1c[nH]c2ccccc12)C(=O)O", "activation": "1.96%"}, {"smiles": "COc1ccc(CCNC(=S)N2CCN(S(=O)(=O)c3ccc(F)cc3)CC2)cc1", "activation": "-3.34%"}, {"smiles": "CC(C)(C)OC(=O)C[C@@H]1C/C=C\\C[C@@H](CC(=O)NCCO)C(=O)N[C@H](Cc2c[nH]c3ccccc23)COC1=O", "activation": "-0.08%"}, {"smiles": "CCC1CCCCN1S(=O)(=O)Cc1ccccc1Cl", "note": "(stereo not drawn)", "activation": "-4.8%"}, {"smiles": "CCCC(C)C(=O)Nc1ccc(NC(C)=O)cc1", "note": "(stereo not drawn)", "activation": "0.87%"}, {"smiles": "CCCCOC(=O)Nc1nccs1", "activation": "1.28%"}, {"smiles": "CN(C)c1ccc(C(CNC(=O)c2ccc(F)cc2)c2c[nH]c3ccccc23)cc1", "note": "(stereo not drawn)", "activation": "-4.52%"}, {"smiles": "CCOc1ccc(C(=O)NC(=S)Nc2ccc(N3CCOCC3)c(Cl)c2)cc1[N+](=O)[O-]", "activation": "-0.99%"}, {"smiles": "CCCCC(=O)NNC(=S)NC(=O)C(c1ccccc1)c1ccccc1", "activation": "76.2% (active)"}, {"smiles": "CC1CN(c2cc(=O)n(Cc3ccc(F)cc3)c(=O)[nH]2)CC(C)O1", "note": "(stereo not drawn)", "activation": "1.48%"}, {"smiles": "COc1ccc(-c2n[nH]c(C)c2-c2ccc(OC)c(OC)c2)c(O)c1", "activation": "29.1% (active)"}, {"smiles": "CC(C)CCN1CCN(Cc2cn[nH]c2C2CCCCC2)CC1CCO", "note": "(stereo not drawn)", "activation": "-10.3%"}, {"smiles": "O=C(O)CC/C(=N\\NC(=O)c1ccc(F)cc1)c1ccc(Br)cc1", "activation": "-1.22%"}, {"smiles": "CCCCCCSc1nsc(N)n1", "activation": "-2.92%"}]}]}
